Screening data deposited in PubChem BioAssay by National Center for Advancing Translational Sciences (NCATS).
SMN2 splice enh: SMN2 splice variant enhancement; AID 1458; 210,000 compounds, 2.8% hits; Potency, µM (highest dose often 46.1 µM), for the others: at the top dose activity change, positive = activation, actives largely listed as activators; HEK293 SMN2-luciferase splicing reporter, luminescence, 30-36 h; further: % of control where 0% means no effect; nearly all actives have a fitted effect of over 55% in size
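qHTS luciferase splicing reporter: luminescence rises when SMN2 exon 7 is included in transfected HEK293 cells. Compound exposure lasted 30-36 h at 37C, with 4.5 mM final sodium butyrate as control, followed by a ONE-Glo read.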
Rab9 promoter act: activates the Rab9 promoter. Huh7 Rab9 promoter-luciferase reporter, luminescence, 24 h. Potency, µM (doses to about 9.22 µM), for the others: at the highest dose activation, negative = inhibition, usual class: activators. 320,000 compounds, 2.8% hits. AID 485297; further: % of control where 0% means no effect; nearly all actives have a fitted effect of over 60% in size
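Using Huh7 cells stably transfected with Rab9 promoter–luciferase, compounds were incubated 24 h at 37 °C, 5% CO2; luciferase luminescence was read 10 min after reagent addition.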
p53 reactivator: restores transcriptional activity of mutant p53; H1299 p53-A138V BP100-luciferase reporter, luminescence, 24 h; Potency, µM (series often up to 92.2 µM), inactives show at the highest dose activity change, positive = activation, hits mostly activators; 320,000 compounds, 0.063% hits; AID 504706; further: % of control where 0% means no effect; nearly all actives have a fitted effect of over 45% in size
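H1299 (p53-null), stable ts p53-A138V + BP100-Luc; 1000 cells/well, Opti-MEM/10% FBS; cpd 4 pt, 1:5; 24 h, 37 deg C, 5% CO2; detection reagent 10 min RT; luminescence.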
FLuc modulator: firefly luciferase modulation, counter-screen for miR-21 project; P08659; purified FLuc, Km substrates, luminescence inhibition; Potency, µM (doses to about 57.5 µM), for the others: at the highest dose activity change, negative = inhibition, actives largely listed as inhibitors; 360,000 compounds, 6.9% hits;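 further: plate controls were vehicle for no effect and reference inhibitor for full effect; nearly all actives have a fitted effect of over 55% in size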
Target sequence (P08659 whole entry, looked up): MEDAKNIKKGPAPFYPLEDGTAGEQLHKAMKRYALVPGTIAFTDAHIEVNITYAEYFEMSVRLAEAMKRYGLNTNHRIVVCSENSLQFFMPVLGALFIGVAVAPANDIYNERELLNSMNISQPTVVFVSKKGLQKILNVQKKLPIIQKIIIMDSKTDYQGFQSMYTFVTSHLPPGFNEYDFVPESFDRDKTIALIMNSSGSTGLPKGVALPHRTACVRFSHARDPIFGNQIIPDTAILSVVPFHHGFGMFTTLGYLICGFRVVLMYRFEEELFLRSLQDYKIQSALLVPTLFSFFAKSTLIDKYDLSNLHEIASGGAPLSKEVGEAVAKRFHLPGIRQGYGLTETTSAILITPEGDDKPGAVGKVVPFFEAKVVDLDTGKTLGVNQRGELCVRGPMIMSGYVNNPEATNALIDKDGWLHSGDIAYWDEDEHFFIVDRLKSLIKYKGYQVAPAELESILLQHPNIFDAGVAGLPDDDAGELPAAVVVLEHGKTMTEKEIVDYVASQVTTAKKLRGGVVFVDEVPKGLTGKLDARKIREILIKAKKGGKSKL
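Purified P. pyralis luciferase (10nM final) with 10uM D-luciferin and 10uM ATP (Km levels) in 50mM Tris acetate pH 7.5, 10mM Mg acetate, 0.01% Tween-20, 0.05% BSA; qHTS 6-point titration, ~60 µM downward; luminescence read.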
ELG1 genotoxic: genotoxicity induction in ELG1-luciferase HEK293T cells; 330,000 compounds, 1.3% hits; Potency, µM (top dose mostly 46 µM), without a hit: at the top dose activity change, positive = activation, actives largely listed as activators; HEK293T ELG1-luciferase reporter, luminescence, 16 h; AID 504466; further: % of control where 0% means no effect; nearly all actives have a fitted effect of over 60% in size
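Luminescence read-out: rising ELG1-luciferase signal, reflecting elevated ELG1 protein under genetic stress, flags genotoxic compounds. Cells were treated for 16 hr at 37 °C before ONE-Glo detection.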
NPC1 prom act: activates the NPC1 promoter | Huh7 NPC1 promoter luciferase reporter, 24 h | Potency, µM (series often up to 9.22 µM), for the others: at the top dose activation, usual class: activators | 320,000 compounds, 2.4% hits; further: % of control where 0% means no effect; nearly all actives have a fitted effect of over 60% in size
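Quantitative HTS used a cell-based reporter: Huh7 cells stably bearing the NPC1 promoter upstream of luciferase were treated with compounds for 24 h, and promoter activation was read as luminescence.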
* hit, by the source's call; ? = inconclusive; . = no result shown; [ ] = remark or other dose. In the library only some 7.3% were active in any assay of this set; here they are far more common. The call rests on the fitted dose curve; in most records, active means well fitted curve in the direction sought with a large enough effect; inconclusive means small, poorly fitted or top-dose-only effect, or another doubt; inactive means no such curve, though single readings can be large; an effect the other way counts as inactive or inconclusive. Potency means the concentration at half of the fitted maximal effect.

SMILES | SMN2 splice enh | Rab9 promoter act | p53 reactivator | FLuc modulator | ELG1 genotoxic | NPC1 prom act
CN(CC(=O)Nc1ccc(N2CCOCC2)cc1)C(=O)c1cc(S(=O)(=O)N(C)C)ccc1Cl | . | -0.3% | 27.2% | 15.1µM* | 13.0% | -1.9%
CCC(C)n1c(=O)c2sccc2n2c(CCCC(=O)N3CCN(c4ccccc4)CC3)nnc12 (configuration not stated) | . | . | . | 4.7% | . | .
C/C(CC(=O)Nc1ccc2c(c1)OCCO2)=N\NC(=O)COc1ccccc1 | . | 1.4% | 11.8% | ? | 6.6% | -3.2%
Cc1ccc(C)c(NC(=O)CN2C(=O)CCc3cc(S(=O)(=O)N4CCCCC4)ccc32)c1 | . | . | . | 1.7% | . | .
CCOC(=O)C(=O)/C(C#N)=C/Nc1ccccc1 | 2.9% | 5.9% | -0.9% | -9.8% | 1.8% | -1.4%
CCn1nc(NS(=O)(=O)c2ccc([N+](=O)[O-])cc2)c2cc3cc(C)ccc3nc21 | . | 11.3% | 0.8% | 10.7µM* | 4.8% | -2.3%
COc1ccc(C(=O)COC(=O)CCn2nnc(-c3cccc(O)c3OC)n2)cc1 | -0.8% | 4.4% | -0.9% | 9.53µM* | 11.5% | -1.3%
N/C(=N\OC(=O)CC1CCCCC1)c1ccccn1 | 15.5% | 14.5% | 19.6% | 0.601µM* | ? | 19.9%
CCCOc1cccc(-c2nnc(NC(=O)c3ccco3)s2)c1 | . | 19.8% | 18.4% | 26.9µM* | ? | -6.5%
O=c1cnc2cnc(OCc3ccccc3)nc2n1Cc1ccc(F)cc1 | -24.6% | . | . | . | . | .
CCOc1ccccc1Nc1ccc(N)cc1S(=O)(=O)O | -13.2%[9.22 µM] | . | . | . | . | .
Cc1cccc(Nc2nnc(SCC(=O)NCC3CCCO3)s2)c1 (configuration not stated) | . | . | 21.0% | . | 4.3% | .
O=C(O)c1ccc(N/N=C/c2cccc(C(F)(F)F)c2)cc1 | . | 0.631µM* | 11.0% | 3.38µM* | ? | 0.562µM*
Cc1nnc(SCC(=O)Nc2ccc(-c3nc4ccccc4s3)cc2)s1 | 1.26µM* | 0.355µM* | . | 0.269µM* | 2.06µM* | 0.794µM*
COc1ccc2nc(N3CCCC3)c(C#N)cc2c1 | -22.4% | 25.9% | 5.3% | 10.7µM* | ? | 20.9%
Cc1ccc(C2=NNC(=Nc3ccc(F)cc3)SC2)cc1 | -1.2% | 17.9% | 39.9% | 16.9µM* | -0.7% | 29.6%
CC(=O)Nc1ccc(/C=N/N2CCCCC2)cc1 | 14.1µM* | 4.47µM* | 18.1% | 26.9µM* | ? | 3.16µM*
CC(C)n1cc(NC(=O)c2cc(-c3ccccc3)on2)cn1 | 6.0% | -8.6% | ? | 15.1µM* | 18.4µM* | -16.1%
CC(NC(=O)c1ccc2c(c1)OCO2)C1CCCO1 (configuration not stated) | 18.6% | -1.3% | 0.2% | 0.0%[2.3 µM] | 2.5% | -3.4%
CC(=O)c1ccc(NC(=O)c2ccc(N3CCCC3=O)cc2)cc1 | . | -0.6% | 6.5% | -12.1% | 2.2% | 1.1%
O=S(=O)(c1ccccc1)N1CCC2(CCN(Cc3ccncc3)CC2)CC1 | -20.8% | . | . | . | . | .
Cc1nc(-c2cccc(NC(=O)c3cccs3)c2)cs1 | 11.9% | -3.9% | 23.6% | 23.9µM* | -0.4% | 7.9%
CCOC(=O)c1c(NC(=O)/C=C/c2ccc(C(C)C)cc2)sc2c1CCC2 | 2.7% | . | . | -5.6% | . | .
COc1ccc(C(=O)Sc2ccc(C)cc2)cc1OC | 17.4% | -6.5% | ? | 6.75µM* | -9.4% | -4.0%
N#CC(=C1CCCC1)c1nc(-c2cc3ccccc3oc2=O)cs1 | ? | 3.16µM* | ? | 2.13µM* | ? | ?
SMILES | SMN2 splice enh | Rab9 promoter act | p53 reactivator | FLuc modulator | ELG1 genotoxic | NPC1 prom act
COCCc1nc2ccc(C(=O)N(C)Cc3cccc(-n4cccn4)c3)cc2o1 | . | 2.82µM* | 17.6% | 21.3µM* | ? | 2.82µM*
Cc1oc(=O)c(NC(=O)c2ccccc2)cc1C(=O)c1ccccc1 | 26.0% | 2.24µM* | -4.0% | 15.1µM* | ? | ?
CCC(=O)Oc1ccc(/C=C(\C#N)c2nc3ccccc3[nH]2)cc1OC | ? | . | . | 2.69µM* | . | .
CNC(=S)N/N=C/c1cn(CCOc2ccc(OC)cc2)c2ccccc12 | ? | -2.8% | 3.3% | 21.3µM* | 5.5% | -0.7%
CCOC(=O)c1ccccc1NC(=O)CN1CCCN(Cc2cccc(Cl)c2)S1(=O)=O | . | . | . | 0.1% | . | .
CN(C)S(=O)(=O)N1CCc2ccc(NC(=O)c3ccc(C(F)(F)F)cc3)cc2C1 | . | -24.8% | 16.7% | 4.78µM* | 4.5% | -12.6%
OC(c1ccccc1)c1nc2ccccc2n1Cc1c(F)cccc1Cl (configuration not stated) | 9.4% | . | . | -1.7% | . | .
CCOC(=O)c1sc(NC(=O)c2ccc(C)s2)cc1C | 22.4µM* | 1.12µM* | 4.0% | 0.849µM* | 17.5% | ?
Cc1ccc(C(=O)CCC2CCCCC2=O)cc1 (configuration not stated) | -6.8% | ? | ? | 13.5µM* | 20.6µM* | ?
COc1ccccc1NS(=O)(=O)c1cccc(NC(=O)c2cc3ccccc3oc2=O)c1 | 14.1µM* | 3.16µM* | 0.6% | 10.7µM* | 23.1µM* | 2.51µM*
O=C(c1cccc(NS(=O)(=O)c2cccc(F)c2)c1)N1CCCC1 | . | -0.5% | . | 0.6% | -0.5% | -0.9%
Cc1cccc(C(=O)NC2=NCCS2)c1 | . | 0.708µM* | 6.4% | 8.49µM* | ? | 1.26µM*
COc1ccccc1CNC(=O)c1ccc2c(c1)sc1nc(-c3ccc(F)cc3)cn12 | . | . | . | -0.8% | . | .
COc1ccc(NC(=S)NC(=O)C2CCC2)cc1 | . | 4.47µM* | ? | 16.9µM* | ? | ?
CCN1CCC(N(Cc2cccc(OC)c2)C(=O)Nc2cccc(C(F)(F)F)c2)CC1 | . | . | . | -1.2% | . | .
Cc1ccc2oc(C(=O)Nc3c(C(=O)Nc4ccccc4)oc4ccccc34)cc(=O)c2c1 | 3.0% | . | . | 1.4% | . | .
COc1ccc2[nH]cc(/C=C/C(=O)c3ccccc3)c2c1 | . | 1.58µM* | ? | 3.38µM* | ? | 3.16µM*
CC(=O)c1sc2nc(-c3ccco3)ccc2c1N | . | ? | 7.5% | 3.79µM* | 20.6µM* | ?
COc1ccc(C2CC(c3ccc4ccccc4c3)=NN2C(=O)CN2CCC(C(N)=O)CC2)cc1 (configuration not stated) | -102.1% | ? | 11.9% | ? | -11.0% | 15.9%
